Reference: PubChem BioAssay (EPA / NIEHS)
“And” between values parts separate entries of the source, which are not always exact repeats. Identical values can stand only once. Inconclusive results are not listed. The source made the active and inactive calls. Rule for the calls, unless noted: active = hit-call score of the fitted dose curve at least 0.9, where 1 is the maximum; inconclusive = response in the unintended direction; inactive = score below 0.9.

Assays:
[1] = Tanguay_ZF_120hpf_SWIM_legacy: (Legacy) Oregon State University Tanguay Lab 120 Hour Post-fertilization zebrafish Assay for Swim Bladder Malformation (AID 2283654);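 note: swim bladder malformation in each larva scored yes or no under brightfield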
In short: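 Tropical 5D embryos dechorionated at 4 hpf; 1 embryo/well from 6 hpf; static, sealed, dark exposure at 28C until 120 hpf; final DMSO 0.64%; 5uM trimethyltin chloride positive control; swim bladder defect recorded yes/no; dead embryos not scored.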

[2] = Tanguay_ZF_120hpf_TRUN_legacy: (Legacy) Oregon State University Tanguay Lab 120 Hour Post-fertilization zebrafish Assay for Truncated Body (AID 2283655)
In short: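 Single dechorionated zebrafish embryos received test chemical from 6 hpf in 0.64% DMSO, kept at 28C. At 120 hpf, brightfield inspection noted any truncated body.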

[3] = read-out: solute carrier (SLC10A1), SLC10A1 (gene 6554); test: LTEA_HepaRG_SLC10A1: Life Technologies and Expression Analysis (LTEA) Assay for solute carrier (SLC10A1) using HepaRG (AID 2283657; active = hit-call score of the fitted dose curve at least 0.9, where 1 is the maximum; inactive = score below 0.9); settings: mRNA level, 48 h; actives raise or lower the signal
In short: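 HepaRG, 48 h exposure, 8-pt half-log curve from 100 uM in 0.5% DMSO, duplicates. Read-out: TaqMan qRT-PCR of SLC10A1 mRNA, normalized to three housekeeping genes. Gain/loss fit vs DMSO baseline.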

[4] = read-out: matrix metalloproteinase-1 (MMP1), MMP1 (gene 4312); test: LTEA_HepaRG_MMP1: Life Technologies and Expression Analysis (LTEA) Assay for matrix metalloproteinase-1 (MMP1) using HepaRG (AID 2283658; active = hit-call score of the fitted dose curve at least 0.9, where 1 is the maximum; inactive = score below 0.9); settings: mRNA level, 48 h; actives raise or lower the signal
In short: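 In this screen, human liver HepaRG cultures receive each chemical in duplicate for 48 h (top 100 uM, 0.5% DMSO). MMP1 expression is then quantified by TaqMan qRT-PCR with ACTB/GAPDH/POLR2A normalization.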

[5] = read-out: Cytochrome P450 (CYP24A1_1), CYP24A1 (gene 1591); test: LTEA_HepaRG_CYP24A1_1: Life Technologies and Expression Analysis (LTEA) Assay for Cytochrome P450 (CYP24A1_1) using HepaRG (AID 2283671; active = hit-call score of the fitted dose curve at least 0.9, where 1 is the maximum; inactive = score below 0.9); settings: mRNA level, 48 h; actives raise or lower the signal
In short: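 Readout is CYP24A1 transcript level by qRT-PCR, normalized to three housekeeping genes, with gain or loss of signal fitted against 0.5% DMSO. Human HepaRG cells received compound for 48 h at up to 100 uM.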

[6] = CCTE_Padilla_ZF_144hpf_TERATOSCORE: (Legacy) CCTE's 144 Hour Post-fertilization zebrafish Assay Teratoscore, Padilla Lab (AID 2283679; active = hit-call score of the fitted dose curve at least 0.9, where 1 is the maximum; inactive = score below 0.9;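 for AC50: zebrafish embryos with chorions exposed by immersion from 6-8 hpf to 5 dpf with daily renewal; teratogenicity score from eye scoring of death hatching and malformations at 144 hpf; higher score means more developmental defects relative to DMSO baseline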)
In short: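 Larvae scored by eye at 144 hpf for death, hatching and malformations after a day in clean Hanks'. Before that, daily-renewed exposure at 80 uM (0.4% DMSO, 26C) from roughly 6-8 hpf through 5 dpf, 4 embryos per chemical.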

[7] = Tanguay_ZF_120hpf_TR_legacy: (Legacy) Oregon State University Tanguay Lab 120 Hour Post-fertilization zebrafish Assay for Touch Response (AID 2283667)
In short: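 Binary touch-response call at 120 hpf, analysed as gain of signal versus DMSO baseline. Wild-type 5D larvae, static exposure at 28C, 0.64% DMSO final; 5uM trimethyltin chloride as positive control.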

[8] = test system: Thyroperoxidase (TPO), gene 54314; test: CCTE_Simmons_AUR_rTPO: CCTE's Amplex UltraRed Assay for Thyroperoxidase (TPO) Inhibition, Simmons Lab (AID 2283662);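 note: potency for loss of signal meaning inhibition of peroxidase activity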
In short: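 Rat thyroid microsomes (5 ug protein) were incubated with test compound (8 concentrations, 5 nM–87.5 uM final, 0.5% DMSO), 25 uM Amplex UltraRed and 300 uM H2O2 in 200 mM phosphate buffer for 30 min at 37C in the dark; fluorescence read at 544/590 nm.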

[9] = CCTE_Simmons_CellTiterGLO_HEK293T: Viability Assessment in CCTE's Assays for Thyroperoxidase (TPO) Inhibition, Simmons Lab (AID 2283665);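 for AC50: cells exposed to compound for 24 h before readout; actives reduce ATP signal below DMSO vehicle meaning cytotoxicity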
In short: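 Luciferase-coupled ATP content after 24 h exposure gives viability; 8-point series from 5 nM to 87.5 uM final in 0.5% DMSO. Human HEK293T cells, 1% FBS medium, three biological replicates, dichlone positive control.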

[10] = Tanguay_ZF_120hpf_NC_legacy: (Legacy) Oregon State University Tanguay Lab 120 Hour Post-fertilization zebrafish Assay for Notochord and Tail Malformation (AID 2283656)
In short: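 Binary scoring of notochord distortion by brightfield microscopy; embryos dying were not scored. Wild-type Tropical 5D embryos, chorion removed, exposed singly and statically from 6 to 120 hpf, 28C, sealed, 0.64% DMSO.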

O=C(OCCOCCOC(=O)c1ccccc1)c1ccccc1
outcome [1]: inactive
outcome [2]: inactive
outcome [3]: inactive
outcome [4]: inactive
outcome [5]: inactive
AC50 [6]: 1.74 µM (active)

CCCCC(CC)COC(=O)CCCCC(=O)OCc1ccccc1 (stereo unspecified)
outcome [1]: inactive
outcome [2]: inactive

CC(C)CCCCCCOC(=O)CCCCC(=O)OCCCCCCC(C)C
outcome [1]: inactive
outcome [2]: inactive
outcome [7]: inactive

CCCCCCCCCCCCc1ccccc1S(=O)(=O)O
outcome [1]: inactive
outcome [2]: inactive
AC50 [8]: 37.3 µM (active)
AC50 [9]: 33.9 µM (active)
AC50 [6]: 3.26 µM (active)

CCN(CC)CCNc1ccc(CNC=O)c2sc3ccc(OC)cc3c(=O)c12
outcome [1]: inactive
outcome [2]: inactive
AC50 [8]: 24.9 µM (active)
AC50 [9]: 22.1 µM (active)
AC50 [6]: 57.8 µM (active)

Cc1oc(-c2ccccc2)nc1CCOc1ccc(C[C@H](Nc2ccccc2C(=O)c2ccccc2)C(=O)O)cc1
outcome [1]: inactive
outcome [2]: inactive
AC50 [8]: 27.5 µM (active)
AC50 [9]: 12.1 µM (active)
AC50 [6]: 5.11 µM (active)

CC(C)(C)CC(C)(C)c1ccc(O)c(-n2nc3ccccc3n2)c1
outcome [1]: inactive
outcome [2]: inactive

CCC(=C(c1ccc(O)cc1)c1ccc(OCCN(C)C)cc1)c1ccccc1
outcome [1]: inactive
outcome [2]: inactive
outcome [10]: inactive
AC50 [8]: 9.22 µM (active) and 8.64 µM (active)
AC50 [9]: 8.78 µM (active) and 3.78 µM (active)
AC50 [6]: 7.87 µM (active)

CC1=C(/C=C/C(C)=C/C=C/C(C)=C/C(=O)O)C(C)(C)CCC1
outcome [1]: inactive
AC50 [2]: 0.168 µM (active)
AC50 [8]: 25 µM (active)
AC50 [6]: 0.0081 µM (active)

c1ccc2c(c1)ccc1ccccc12
outcome [1]: inactive
outcome [2]: inactive
outcome [10]: inactive
outcome [6]: inactive

O=c1c(-c2ccc(O)cc2)coc2cc(O)ccc12
outcome [1]: inactive
outcome [2]: inactive
AC50 [8]: 9.2 µM (active)
AC50 [9]: 0.393 µM (active)
outcome [6]: inactive

CCCCCCCCCCCCN1CCCC1=O
outcome [1]: inactive
AC50 [2]: 34.7 µM (active)
outcome [10]: inactive
AC50 [8]: 17.4 µM (active)
AC50 [9]: 14.9 µM (active)
outcome [7]: inactive
AC50 [6]: 8.11 µM (active)

CC(C)(C)c1cc(C(C)(C)C)c(O)c(C(C)(C)C)c1
outcome [1]: inactive
outcome [2]: inactive
outcome [3]: inactive
outcome [4]: inactive
AC50 [8]: 2.65 µM (active)
AC50 [9]: 9.06 µM (active)
outcome [5]: inactive
AC50 [6]: 7.36 µM (active)

CC(=O)NC1(c2cccc(F)c2)CCN(CC[C@@]2(c3ccc(Cl)c(Cl)c3)CN(c3ccccc3)C(=O)CO2)CC1
outcome [1]: inactive
outcome [2]: inactive

Oc1cc2ccccc2c2ccccc12
AC50 [1]: 10.3 µM (active)
AC50 [2]: 38.3 µM (active)
AC50 [8]: 1.72 µM (active)
AC50 [9]: 1.4 µM (active)
AC50 [6]: 4.98 µM (active)

C=C(C)C(=O)OCCC(F)(F)C(F)(F)C(F)(F)C(F)(F)C(F)(F)C(F)(F)F
outcome [1]: inactive
outcome [2]: inactive
outcome [3]: inactive
outcome [4]: inactive
outcome [5]: inactive
outcome [6]: inactive

CCCCCCCC(=O)O
outcome [1]: inactive
outcome [2]: inactive
outcome [10]: inactive
outcome [7]: inactive

NC(=O)N(O)[C@@H]1C=C[C@H](Oc2cccc(Oc3ccc(F)cc3)c2)C1
outcome [1]: inactive
outcome [2]: inactive
AC50 [8]: 6.75 µM (active)
AC50 [9]: 33.1 µM (active)
AC50 [6]: 14.9 µM (active)

Nc1cccc2c(N)cccc12
outcome [1]: inactive
outcome [2]: inactive
AC50 [8]: 2.06 µM (active)
AC50 [9]: 30.1 µM (active)
AC50 [6]: 48.9 µM (active)

CCc1ccc(CCOc2ccc(CC3SC(=O)NC3=O)cc2)nc1 (stereo unspecified)
outcome [2]: inactive

OCCC(F)(F)C(F)(F)C(F)(F)C(F)(F)C(F)(F)C(F)(F)F
outcome [1]: inactive
outcome [2]: inactive
outcome [6]: inactive

CC(C)(C)c1cccc(C(C)(C)C)c1O
outcome [1]: inactive
outcome [10]: inactive
AC50 [8]: 2.68 µM (active)
AC50 [9]: 10.2 µM (active)
AC50 [6]: 97.8 µM (active)

CCOC(=O)CC(O)(CC(=O)OCC)C(=O)OCC
outcome [1]: inactive
outcome [2]: inactive
outcome [7]: inactive

CCC(C)(C)C1CCC(O)CC1 (stereo unspecified)
outcome [1]: inactive
outcome [2]: inactive
outcome [7]: inactive
outcome [6]: inactive

Oc1cccc(O)c1
outcome [1]: inactive
AC50 [8]: 0.0137 µM (active)
outcome [9]: inactive

Cc1cc(C)c(O)c(C)c1
outcome [1]: inactive
AC50 [8]: 5.53 µM (active)
outcome [9]: inactive

N#C[C@@H]1CC(F)(F)CN1C(=O)CNC1CC2CCC(C1)N2c1ncccn1 (stereo partly specified)
outcome [2]: inactive
AC50 [8]: 36.6 µM (active)
outcome [9]: inactive

CCCCCCCCCCCCCC[N+](C)(C)C
AC50 [8]: 38.4 µM (active)
AC50 [9]: 13.7 µM (active)

O=C(O)Cc1cc(I)c(Oc2cc(I)c(O)c(I)c2)c(I)c1
outcome [1]: inactive
outcome [2]: inactive
AC50 [6]: 0.0352 µM (active)

CC(=O)CC(C)(C)O
outcome [2]: inactive
outcome [6]: inactive

ClC1=C(Cl)C(Cl)(Cl)C(Cl)=C1Cl
outcome [2]: inactive
outcome [3]: inactive
outcome [4]: inactive
outcome [5]: inactive
AC50 [6]: 4.87 µM (active)
